# Screening data: PubChem BioAssay, Broad Institute
# In the library only some 6.7% were active in any assay of this set; here they are far more common.
# Pf Dd2 inh: blocks growth of Plasmodium falciparum Dd2 parasites. P. falciparum Dd2 growth, SYBR Green, 72 h; hits give low values. actives 2.3% (n = 94,000). activity change, % at 10 µM; in the data active = activity change below about -80%; inconclusive = no clear call, values can overlap the other calls
# T cruzi growth-1: blocks T. cruzi growth in NIH3T3 culture; T. cruzi beta-gal in NIH3T3, GalScreen luminescence, 90 h; inhibition, % at 8.34 µM; actives 5.9% (n = 77,000); AID 624255;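 active = mean inhibition above about 93%, with at least 55% of replicates each passing it, limit read from the data, passing the limit was not always enough; inconclusive = only one of those two conditions holds; inactive = neither condition holds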
# C diff growth: C. difficile growth inhibition; growth activity, negative = inhibition, % at 16 µg/mL (by protocol); Clostridium difficile clinical isolate growth, OD600, 24 h; hits give low values; AID 1259249; actives 0.25% (n = 86,000);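 active = mean growth activity at or below -80% and every replicate also at or below -80%; inconclusive = mean at or below -80% but some replicate above -80%; inactive = mean growth activity above -80%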
# T cruzi growth-2: inhibitors of T. cruzi proliferation; shares compounds with T cruzi growth-1; actives 72% (n = 5,600); AID 651739; T. cruzi beta-gal in NIH3T3, GalScreen luminescence, 90 h; inhibition, % at 8.35 µM;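 active = mean replicate inhibition above about 95% and at least 55% of replicates individually reaching it, limit read from the data; inconclusive = only one of the two criteria is met; inactive = neither criterion is met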
# T cruzi growth-3: blocks T. cruzi growth in NIH3T3 host cells. shares compounds with T cruzi growth-1. actives 21% (n = 5,600). AID 651740. inhibition, % at 2.09 µM. T. cruzi beta-gal in NIH3T3, GalScreen luminescence, 90 h;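 active = mean inhibition above about 95%, with at least 55% of replicates also reaching it, limit read from the data; inconclusive = meets just one of the two conditions; inactive = meets neither condition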
# 3T3 cytotox: kills mouse NIH/3T3 fibroblasts; shares compounds with T cruzi growth-1; cytotoxicity (signal decrease), % at 8.35 µM; NIH/3T3 viability, CellTiter-Glo ATP luminescence, 90 h; actives 14% (n = 5,600);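 active = mean signal decrease across replicates above about 35% based on untreated-well scatter, with enough replicates individually passing, limit read from the data; inconclusive = no rule stated though some were filed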
# 3T3 cytotox 2: NIH/3T3 (mouse) viability loss. shares compounds with T cruzi growth-1. inhibition, % at 24.9 µM. NIH/3T3 viability, CellTiter-Glo ATP luminescence, 90 h. actives 56% (n = 5,600);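 active = mean loss of cell viability signal at or above a set limit, and enough replicates individually reaching it; inconclusive = meets only the mean limit or only the replicate share; inactive = meets neither condition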
# Hits are given with their value; – = inactive; ? = inconclusive; · = no result given.
SMILES,Pf Dd2 inh,T cruzi growth-1,C diff growth,T cruzi growth-2,T cruzi growth-3,3T3 cytotox,3T3 cytotox 2
COc1ccc(NC(=O)Nc2ccc3c(c2)C(=O)N([C@H](C)CO)C[C@H](C)[C@H](CN(C)C(=O)Nc2ccccc2)OCCCC[C@H](C)O3)cc1,–,–,–,·,·,·,·
COc1ccc(S(=O)(=O)Nc2cccc3c2O[C@@H](CN(C)Cc2ccc(C(=O)O)cc2)[C@H](C)CN([C@@H](C)CO)C3=O)cc1,–,105,–,–,–,–,–
C[C@H]1CN([C@@H](C)CO)S(=O)(=O)c2ccc(/C=C/c3ccccc3)cc2O[C@H]1CN(C)C(=O)NC1CCCC1,–,102,–,99,–,–,102
COCC#Cc1ccc2c(c1)O[C@H](CN(C)Cc1ccccc1)[C@@H](C)CN([C@@H](C)CO)S2(=O)=O,–,?,–,101.9,–,–,104.1
COc1ccc(S(=O)(=O)N[C@H]2CC[C@H](CCNC(=O)c3ccccc3F)O[C@H]2CO)cc1,–,–,–,·,·,·,·
COCc1cn(CC[C@H]2CC[C@H](NC(=O)Nc3ccc(Cl)cc3)[C@H](CO)O2)nn1,–,–,–,·,·,·,·
C[C@@H]1CN([C@@H](C)CO)C(=O)c2cc(NC(=O)CCCN(C)C)ccc2O[C@@H](C)CCCCO[C@@H]1CN(C)S(C)(=O)=O,–,–,–,·,·,·,·
COc1ccc(-c2cnc3c(c2)C(=O)N([C@H](C)CO)C[C@H](C)[C@H](CN(C)C(=O)Cc2ccncc2)O3)cc1,–,–,–,·,·,·,·
CCCNC(=O)N1C[C@@H](O)COC[C@H]2O[C@H](CC(=O)NCc3ccncn3)CC[C@@H]21,–,–,–,·,·,·,·
Cc1noc(C)c1S(=O)(=O)Nc1cccc2c1O[C@H](CN(C)Cc1ccc(-c3ccccc3)cc1)[C@H](C)CN([C@@H](C)CO)C2=O,–,100,–,–,–,–,–
COc1ccc2c3c([nH]c2c1)[C@@H](CO)N(Cc1ccncc1)CC31CN(S(C)(=O)=O)C1,–,·,·,·,·,·,·
CN1CCN(C(=O)C[C@H]2CC[C@@H]3[C@@H](COc4ccc(NC(=O)C5CCOCC5)cc4C(=O)N3C)O2)CC1,·,–,–,·,·,·,·
C[C@@H]1CCCCO[C@@H](CN(C)Cc2ccc(Cl)c(Cl)c2)[C@@H](C)CN([C@H](C)CO)C(=O)c2cc(NC(=O)Nc3ccc(F)cc3)ccc2O1,–,109,·,101,109,–,–
CC(C)NC(=O)N1CCCCN2[C@H](CO)[C@@H](c3ccc(C#Cc4ccccc4F)cc3)[C@@H]2C1,–,102.2,–,108.2,–,–,104.8
C[C@@H]1CN([C@H](C)CO)S(=O)(=O)c2ccc(C#Cc3ccccc3)cc2O[C@H]1CN(C)S(=O)(=O)c1ccccc1F,–,129,–,98,–,–,?
COc1ccc(S(=O)(=O)Nc2ccc3c(c2)CC(=O)N([C@@H](C)CO)C[C@@H](C)[C@@H](CN(C)Cc2ccccc2)O3)cc1,–,–,–,·,·,·,·
CCS(=O)(=O)N1CCCCN2[C@H](CO)[C@@H](c3ccc(-c4ccccc4)cc3)[C@@H]2C1,–,–,–,·,·,·,·
C[C@@H]1CCCCO[C@@H](CN(C)Cc2ccc(C(=O)O)cc2)[C@@H](C)CN([C@H](C)CO)C(=O)c2cc(N(C)C)ccc2O1,–,–,–,·,·,·,·
COc1ccc2c3c(n(C)c2c1)[C@@H](CO)N(C(=O)C1CCCC1)CC31CCN(C)CC1,–,·,–,·,·,·,·
O=S(=O)(c1ccccc1)N1CCCCN2[C@H](CO)[C@H](c3ccc(C#Cc4cccnc4)cc3)[C@H]2C1,–,109,–,114,–,–,63
COc1ccc(S(=O)(=O)N(C)C[C@@H]2OCCCC[C@H](C)Oc3ccc(NC(=O)Nc4ccc(F)cc4)cc3C(=O)N([C@@H](C)CO)C[C@H]2C)cc1,–,–,–,·,·,·,·
COc1ccc(NC(=O)Nc2ccc3c(c2)C(=O)N([C@H](C)CO)C[C@@H](C)[C@@H](CN(C)S(=O)(=O)c2ccc(F)cc2)O3)cc1,–,–,–,·,·,·,·
COCC#Cc1ccc2c(c1)O[C@@H](CN(C)Cc1cccnc1)[C@@H](C)CN([C@@H](C)CO)S2(=O)=O,–,–,–,·,·,·,·
CCC(=O)Nc1ccc2c(c1)OC[C@H](C)N(CCc1ccccc1)C[C@@H](C)[C@@H](OC)CN(C)C2=O,–,–,·,·,·,·,·
C[C@@H]1CN([C@@H](C)CO)C(=O)c2cc(NS(=O)(=O)c3ccc(F)cc3)ccc2O[C@H]1CN(C)Cc1ccc(Cl)c(Cl)c1,–,?,–,105.1,–,–,103.7
SMILES,Pf Dd2 inh,T cruzi growth-1,C diff growth,T cruzi growth-2,T cruzi growth-3,3T3 cytotox,3T3 cytotox 2
C[C@H]1CN([C@@H](C)CO)C(=O)c2cc(NC(=O)CCCCCC(=O)Nc3ccccc3N)ccc2O[C@H]1CN(C)Cc1ccc(Cl)c(Cl)c1,–,–,·,·,·,·,·
CCCC#Cc1ccc2c(c1)O[C@@H](CN(C)C(=O)C1CCC1)[C@@H](C)CN([C@@H](C)CO)S2(=O)=O,–,104.9,–,110.0,–,–,–
O=C(C[C@@H]1C=C[C@H](NC(=O)Nc2cc(F)ccc2F)[C@H](CO)O1)NCc1ccccn1,–,–,–,·,·,·,·
CCCNC(=O)N1[C@@H](C#N)[C@@H](c2ccc(-c3cccc(OC)c3)cc2)[C@@H]1CO,–,98,–,99,–,–,51
COCC#Cc1ccc2c(c1)O[C@H](CN(C)Cc1ccncc1)[C@H](C)CN([C@H](C)CO)S2(=O)=O,–,–,–,·,·,·,·
OC[C@@H]1CC[C@@H]2O[C@H](CCc3ccc(-c4ccc(F)cc4)cc3)[C@H](n3cc(C4CC4)nn3)C[C@@H]2O1,–,·,–,·,·,·,·
O=S(=O)(Cc1ccccc1)N1CCCCN2[C@H](CO)[C@H](c3ccc(-c4cccnc4)cc3)[C@H]2C1,–,108.2,–,107.5,–,–,27.4
CN1C(=O)c2cc(NS(=O)(=O)c3ccc(F)cc3)ccc2OC[C@@H]2O[C@H](CC(=O)O)CC[C@H]21,–,103.4,–,–,–,–,–
C[C@H](CO)N1C[C@H](C)[C@@H](CN(C)Cc2ccc(Oc3ccccc3)cc2)Oc2ccc(NS(=O)(=O)c3ccc(Cl)cc3)cc2CC1=O,–,–,–,·,·,·,·
N#C[C@@H]1[C@H](c2ccccc2C2=CCCC2)[C@H](CO)N1C(=O)NC1CCCC1,–,·,–,·,·,·,·
CCCNC(=O)Nc1ccc2c(c1)C(=O)N(C)C[C@H](OC)[C@@H](C)CN(Cc1cncnc1)[C@H](C)CO2,–,–,–,·,·,·,·
